Screening data (PubChem BioAssay)
HCV inh – blocks hepatitis C virus; Potency, µM (highest dose often 41.8 µM), hits mostly inhibitors; actives 3.4% (n = 340,000); Huh7.5.1 HCVcc-Cre infection, luciferase reporter, 44 h; active = well fitted inhibition curve with a large enough effect; inconclusive = small, poorly fitted or top-dose-only effect, or another doubt; inactive = no such curve, though single readings can be large or run the other way
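Whole-lifecycle infectious HCVcc-Cre system; cells 1,000/well, compound then virus (~0.5 moi) added 4 h after plating, 44 h culture. Luciferase read 15 sec following 15 min substrate incubation, room temp.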
VACV Venus inh – inhibitors of vaccinia virus (Venus reporter). Potency, µM (highest dose often 36.5 µM), usual class: inhibitors. Vaccinia virus Venus reporter expression, fluorescence. actives 0.46% (n = 330,000). AID 720580; calls by dose curve; tested in A549 cells; note: nearly all actives have a fitted effect of over 30% in size
VACV mCherry inh – vaccinia inhibition (mCherry reporter). Vaccinia virus mCherry reporter infection, fluorescence. Potency, µM (series often up to 36.5 µM), actives largely listed as inhibitors. actives 0.63% (n = 310,000). AID 720579; calls by dose curve; tested in A549 cells; note: nearly all actives have a fitted effect of over 35% in size
Numbers stand for hits; – = inactive; ? = inconclusive; · = no result given; [ ] = another dose, or the depositor's remark. Sampled rows, rich in hits. Any-hit rate of the full collection: about 3.3%.

SMILES | HCV inh | VACV Venus inh | VACV mCherry inh
C=CCNC(=O)c1ccc2c(c1)S(=O)(=O)c1ccccc1C2=O | 25µM | – | ?
CCN(CC)S(=O)(=O)c1cc(NC(=O)Cn2cnc3ccccc3c2=O)ccc1C | 11.2µM | · | ·
O=C(NCc1ccc(F)cc1)C1CCCN(C(=O)Nc2ccc(F)cc2)C1 (stereo not drawn) | – | – | –
Oc1ccccc1/C=N/Nc1nn[nH]n1 | – | · | ·
Cc1ccc(-c2nnc(SCC(=O)N/N=C/c3c(C)nn(-c4ccccc4)c3C)n2-c2ccccc2)cc1 | 11µM | – | –
CCOC(=O)[C@]12CCCC=C1N(Cc1ccc(Cl)cc1Cl)C(=O)[C@H](CC(=O)NCC13CC4CC(CC(C4)C1)C3)C2 | · | – | –
CCOC(=O)c1c(-c2ccccc2)csc1NC(=O)CSc1nnnn1C | 7.08µM | · | ·
CCC(C)(C)NC(=S)Nc1ccc(-c2nc3ccc(C)cc3s2)cc1 | – | ? | ?
CCN(CC)C(c1ccc(C)cc1)c1nnnn1C1CCCCC1 (stereo not drawn) | 35µM | · | ·
Clc1ccccc1-c1nnc(SCc2nc(-c3ccccc3)no2)n1-c1ccccc1 | · | – | –
COCCn1cnnc1SCC(=O)Nc1cccc(S(=O)(=O)N(C)c2ccccc2)c1 | – | – | –
O=Cc1ccc(CS)cc1 | · | – | –
CC(C)[C@H]1C(=O)Nc2ccccc2N1C(=O)N[C@@H](Cc1ccccc1)C(=O)N[C@@H](C(=O)O)c1ccccc1 | – | – | –
CC(C)C[C@H]1CNC(=S)N1CC1CCCN1C[C@H](CC(C)C)N1C[C@H](Cc2ccc(O)cc2)N(CC2CCCCC2)C1=S (stereo partly drawn) | 10µM | ? | ?
C[C@H]1CC[C@]2(O[C@@H](CCO)C[C@H](O)[C@H]2O)O1 | – | – | –
Cc1ccccc1OCC(O)Cn1c(=N)n(Cc2ccccc2)c2ccccc21 (stereo not drawn) | ? | 11µM | 10µM
Cc1cccc(NC(=O)c2c(F)c(F)c(F)c(F)c2F)c1 | ? | – | –
CC(C)NC(=O)c1ccccc1NC(=O)Cc1ccc([N+](=O)[O-])cc1 | – | – | –
CCCOC(=O)CSC1=C(C#N)C(c2ccccc2Cl)CC(=O)N1 (stereo not drawn) | 32µM | – | –
CCCCn1c(=O)[nH]c(=O)c2c1nc(-c1ccc(OCCC)c(OCC)c1)n2CCOC | 25µM | – | –
CC(C)N(C(=O)CSc1nnc(CSc2ncccn2)n1C)C(C)C | – | · | ·
COc1cccc(NS(=O)(=O)c2ccc3c(c2)CCN3C(C)=O)c1 | 1.58µM | – | ?
O=C(c1ccc2c(c1)N(Cc1ccc(F)cc1)C(=O)c1ccccc1S2(=O)=O)N1CCC(Cc2ccccc2)CC1 | · | – | –
CCn1c(C)nc2cc(C(=O)N/N=C/c3cccc(OC)c3O)ccc21 | ? | ? | 10µM
C(=C\c1ccccn1)/c1ccccn1 | – | – | –
SMILES | HCV inh | VACV Venus inh | VACV mCherry inh
COc1ccc2cc(C3(C)NC(=O)N(CC(=O)N4CCCCC4)C3=O)ccc2c1 (stereo not drawn) | – | – | –
COc1ccc(/C=C(\C)C(=O)NO)cc1 | · | – | –
COC(=O)c1cc(C(=O)N2CCN(c3ccccc3OC)CC2)cc([N+](=O)[O-])c1 | – | – | 2.82µM
CCOc1ccccc1NC(=O)CSc1nc2cc(O)ccc2c(=O)n1-c1ccc(OC)c(OC)c1 | 11µM | · | ·
CCC(COC)NC(=O)c1cnn(-c2ncc3c(n2)-c2ccccc2CCC3)c1C (stereo not drawn) | · | – | –
Cc1ccc(Cl)cc1N1CCN(C2CCCCC2NS(=O)(=O)c2ccccc2)CC1 (stereo not drawn) | – | · | ·
COc1ccc(NC(=O)N(C)C[C@H]2Oc3ccc(NC(=O)c4ccncc4)cc3C(=O)N([C@H](C)CO)C[C@@H]2C)cc1 | – | – | –
CCOc1ccc(Cl)cc1CSc1n[nH]c(CC)n1 | 11µM | · | ·
O=[N+]([O-])c1ccc(C[n+]2ccccc2)cc1 | – | – | –
CN1C(=O)Cc2cc(S(=O)(=O)CCC(=O)Nc3ccc(Cl)c(C(F)(F)F)c3)ccc21 | · | – | –
O=C(CSc1nc(-c2ccccc2)[nH]c1-c1ccccc1)Nc1ccc2c(c1)OCCO2 | · | – | –
COc1ccc(-c2cn3cc(Cl)ccc3n2)cc1OC | ? | – | ?
Cc1ncc2c(c1CNC(=O)c1ccccc1F)CCN(C(=O)c1csc(-c3cccs3)n1)C2 | · | – | –
Cc1cc(C)cc(C(=O)NCc2nc(-c3cccc(NC(=O)c4ccccn4)c3)oc2C)c1 | · | – | –
CNC(=O)c1c(NC(=O)c2ccc(S(=O)(=O)N(C)c3ccccc3)cc2)sc2c1CCN(C(C)C)C2 | 11µM | · | ·
CNC(=S)N(CCc1c(C)[nH]c2ccc(C)cc12)Cc1cccs1 | 10µM | · | ·
CCOC(=O)CSc1nc2c(c(=O)[nH]c(=O)n2C)n1CCCc1ccccc1 | – | – | –
CCCCCCCCNCCS(=O)(=O)NCCCCCCCC | 3.16µM | – | –
O=[N+]([O-])c1c(Nc2ccc(O)cc2)cc(Cl)c2nonc12 | 7.1µM | ? | ?
O=C(CCNC(=O)c1ccccc1)NNC(=O)c1ccc(F)cc1 | – | · | ·
Oc1cccc(-c2nc3ncccn3c2Nc2cccc(C(F)(F)F)c2)c1 | · | – | ?
CCCCOc1ccccc1-c1ccccc1CN1[C@@H](C(C)C)COCCS1(=O)=O | ? | – | –
COc1ccc(CN2CCC(n3cc(C(=O)N4CCCC4)nn3)CC2)c(OC)c1C | · | – | –
COc1ccc(-c2cccc(CCC(=O)N3CCN(c4cc(C)ccc4C)CC3)c2)cc1 | ? | – | –
CCOC(=O)n1c(=O)n(C)c2ccc(Cl)cc21 | 3.2µM | – | –
SMILES | HCV inh | VACV Venus inh | VACV mCherry inh
CCOC(=O)C1=C(COC(=O)/C=C/c2cccc(OC)c2)NC(=O)NC1C (stereo not drawn) | · | – | –
Cc1ccc2c(=O)[nH]c(Cc3ccccc3C(=O)O)nc2c1 | – | · | ·
COc1cccc(CNc2ncnc3sc(C(=O)N4CCOCC4)c(C)c23)c1OC | · | – | –
Cc1c(N=C2N=C(NC(=O)c3cccs3)c3ccccc32)c(=O)n(-c2ccccc2)n1C | 10µM | – | –
CN1[C@@H]2CC[C@H]1CC(OC(c1ccccc1)c1ccccc1)C2 (stereo partly drawn) | · | – | –
Oc1ccc(Nc2nc(N3CCCC3)c3ccccc3n2)cc1 | ? | 8.9µM | ?
O=C(CCS(=O)(=O)c1ccc(F)cc1)Nc1nc(-c2ccccn2)cs1 | – | · | ·
COc1ccc(NC(=O)NCCCN2CCN(c3cc(C)ccc3C)CC2)cc1 | 10µM | – | ?
CN(C)CCCNC(=O)C[C@H]1C[C@H](C(=O)N2CCOCC2)[C@@]2(CCC3CCCC3)c3[nH]c4cc(CCC(=O)N(C)C)ccc4c3CCN2C1=O | – | – | –
CC(C)C[C@@H](CN1CCC[C@@H]1CN1C(=S)NC[C@@H]1Cc1ccccc1)N1C[C@H](Cc2ccc(O)cc2)N(CC2CCCCC2)C1=S | · | – | –
CC(C)c1ccc(CN(C)C(=O)c2ccc(S(=O)(=O)NCc3ccco3)cc2)cc1 | 6.3µM | · | ·
Cc1cccc(CN2CCN(CC(=O)NCCCN3CCCC3=O)C2=O)c1 | – | ? | ·
COc1cccc(/C=N/Nc2ccc(C(=O)O)cc2)c1O | – | – | –
CCOC(=O)c1[nH]c2c(c1Cc1ccccc1)C(=O)CC(c1ccc(OC)cc1)C2 (stereo not drawn) | · | – | –
CCOc1ccccc1CNC(=O)C1CCCN(c2ncnc3onc(-c4ccc(F)cc4)c23)C1 (stereo not drawn) | · | – | –
